Source: PubChem BioAssay (National Center for Advancing Translational Sciences (NCATS))
Rows were chosen to be rich in hits. Some 19% of all compounds tested hit in one or more screens of this group.
HT1080-NT tox: qHTS for induction of synthetic lethality in tumor cells producing 2HG: qHTS for the HT-1080-NT fibrosarcoma cell line; HT-1080-NT fibrosarcoma viability, CellTiter-Glo ATP luminescence, 48 h; AID 686970, 2013; 1.6% of 360,000 active; Potency, µM (top dose mostly 46.1 µM), without a hit: at the highest dose activity, negative = less viability, hits mostly cytotoxic;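 note: NT is the 2HG producing partner of a matched IDH1 knockdown line; potency is the fitted concentration of half-maximal effect; 0% = DMSO-treated cells and -100% = media-only wells without cells; nearly all actives have a fitted effect of over 55% in size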
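A 48-hour cytotoxicity screen used HT-1080-NT cells plated 2 hours before compound delivery. ATP-based CellTiter-Glo luminescence measured viability, normalized to DMSO and no-cell controls.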
DT40 TDP1 no CPT: qHTS for Inhibitors of human tyrosyl-DNA phosphodiesterase 1 (TDP1): qHTS in cells in absence of CPT. DT40 Tdp1-/- hTDP1 cells, no CPT, ATP luminescence, 48 h. Potency, µM (titrated, usually from 46.2 µM), for inactives: at the top dose activity change, negative = growth inhibition, actives largely listed as inhibitors. 15% of 420,000 active. AID 686978, 2013; note: potency is the fitted concentration of half-maximal effect; nearly all actives have a fitted effect of over 55% in size
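Chicken DT40 Tdp1-/- cells stably complemented with human TDP1 were seeded at 400 cells/well with DMSO in place of 20 nM camptothecin. After compound pinning, cells grew at least 48 hr at 37 °C; viability read by CellTiter-Glo luminescence.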
IL-1B inflam inh: qHTS for Inhibitors of Inflammasome Signaling: IL-1-beta AlphaLISA Primary Screen | THP-1 LPS/ATP IL-1B secretion, AlphaLISA, 16 h; stronger effect = lower value | activity change, % at 57.5 µM | 4.7% of 360,000 active | AID 743279, 2014; in the data active = activity change below about -50%; inconclusive = mostly about -30% to -49%
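THP-1 cells pretreated 1 hr with compounds (up to 57.5 uM final), then stimulated with LPS (250 ng/mL final) plus ATP (1.25 mM final); secreted IL-1B measured by AlphaLISA after 16 hr, decreased signal indicating inhibition.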
HT1080 IDH1KD tx: qHTS for induction of synthetic lethality in tumor cells producing 2HG: qHTS for the HT-1080-IDH1KD cell line | HT-1080 IDH1 knockdown viability, ATP luminescence, 48 h | Potency, µM (doses to about 46.1 µM), inactives show top-dose activity, negative = toxicity, actives largely listed as cytotoxic | 2% of 360,000 active | AID 686971, 2013;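 note: potency is the fitted concentration of half-maximal effect; 0% = DMSO wells and -100% = cell-free medium wells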
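Viability of IDH1-knockdown HT-1080 fibrosarcoma cells was assessed by CellTiter-Glo after 48 h at 37 °C with titrated compound; concentration-effect curves were classified by fit quality and response size.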
DT40 TDP1 CPT: qHTS for Inhibitors of human tyrosyl-DNA phosphodiesterase 1 (TDP1): qHTS in cells in presence of CPT; chicken DT40 Tdp1-/-;hTDP1 cells + 20 nM CPT, ATP luminescence, 48 h; Potency, µM (top dose mostly 46.2 µM), without a hit: top-dose activity change, negative = growth inhibition, actives largely listed as inhibitors; 12% of 420,000 active; AID 686979, 2013; note: potency is the fitted concentration of half-maximal effect; nearly all actives have a fitted effect of over 55% in size
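Cell growth measured by CellTiter-Glo luminescence after a minimum 48 h, 37 C compound exposure with 20 nM CPT in Tdp1-knockout DT40 cells stably expressing hTDP1, seeded 400/well; qHTS titration format.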
An asterisk follows results filed as active; ? = inconclusive; . = no result shown; [ ] = dose if it differs, or a comment. Unless noted, calls come from the whole dose curve; as a rule, active = well fitted curve in the direction sought with a large enough effect; inconclusive = small, poorly fitted or top-dose-only effect, or another doubt; inactive = no such curve, though single readings can be large; an effect the other way counts as inactive or inconclusive. Unless noted, % is set by controls: 0 for no effect and ±100 for the full control effect.

SMILES | HT1080-NT tox | DT40 TDP1 no CPT | IL-1B inflam inh | HT1080 IDH1KD tx | DT40 TDP1 CPT
Cc1nc2c(o1)C(=O)c1ccccc1C2=Nc1ccccc1 | 5.8µM* | 2.1µM* | -100* | 2.9µM* | 2.3µM*
C/C(=N\NC(=O)c1cccc(S(=O)(=O)N2CCOCC2)c1)c1ccc(OC(F)F)cc1 | -12% | -20% | -7 | -14% | -13%
CCCCCn1c(CNC(C)=O)nc2ccccc21 | 2% | ? | 6 | -5% | ?
NC(=O)c1sc2nc(-c3cccnc3)ccc2c1N | 11% | ? | -67* | 2% | ?
Cn1c(N)c(C(=O)COC(=O)Cc2ccc(Cl)cc2)c(=O)n(C)c1=O | -1% | ? | 7 | -3% | -26%
CC(=O)N1CCN(c2nc3cc(C)ccc3cc2CN(C(=O)c2cccc3ccccc23)C2CC2)CC1 | . | ? | . | . | 13%[9.04 µM]
CN(C)S(=O)(=O)c1ccc(Cl)c(C(=O)Nc2cccc([N+](=O)[O-])c2)c1 | -22% | 21µM* | -25 | -16% | 18µM*
Cc1ccc(CNC(=O)c2cccc(NC(=O)N3CCSc4ncccc43)c2)cc1 | . | 21µM* | . | . | ?
CN(C)CCNC(=O)c1cccc2nc3cccc(F)c3nc12 | ? | 0.26µM* | -116* | 7.3µM* | 0.082µM*
c1ccn2cc(C34CC5CC(CC(C5)C3)C4)nc2c1 | -15% | 18µM* | 6 | -22% | ?
COc1ccc(-c2cc3ccccc3oc2=O)cc1NC(=O)c1ccc([N+](=O)[O-])o1 | -11% | 15µM* | -9 | ? | 21µM*
Cc1cc(OCC(=O)N2CCOCC2)ccc1NC(=O)c1ccccc1C | -9% | -4% | 18 | 0% | -17%
COc1ccc(C2C=C(c3ccc(C)c(C)c3)Nc3ncnn32)c(OC)c1OC (stereo not given) | ? | 5.2µM* | -14 | ? | 8.2µM*
Cc1ccc(CCNC(=O)c2cc(Nc3ccc(C)c(C)c3)nc3ccccc23)cc1 | . | ? | . | . | -21%
COC(=O)c1ccccc1NC(=O)CSc1nc2ccccc2nc1Cc1ccccc1OC | . | -4% | . | . | -18%
Cc1cc(C)c(/C=C/c2onc(C)c2S(=O)(=O)N2CCC(C(=O)NCC(C)c3ccccc3)CC2)c(C)c1 (stereo not given) | . | 15µM* | . | . | 23µM*
CC1(C(=O)NCc2ccccc2)CSCC(=O)N1CC(F)(F)F (stereo not given) | 3% | 22% | 0 | -1% | 7%
Cc1ccc(CNC(=O)c2cc(=O)c3cc(C)cc(C)c3o2)cc1 | . | ? | . | . | -16%
O=C(COc1ccccc1Cl)Nc1cccc(S(=O)(=O)N2CCCC2)c1 | -1%[9.24 µM] | 21µM* | -21 | 0% | 16µM*
CN(C)c1ncnc2ccc(-c3ccc4c(c3)OCO4)cc12 | . | 23µM* | . | . | ?
Cn1c(=O)n(C)c2cc(NS(=O)(=O)c3ccc(Cl)s3)ccc21 | ? | ? | ? | 2% | -22%
CC1=C(C(=O)N(C(C)C)C(C)C)CC(CC(=O)NCc2cccs2)C(=O)N1CCCN1CCCC1=O (stereo not given) | 18% | 2% | -5 | 17% | 5%
CCCNC(=O)C1(C)CCCN(C(=O)COc2ccc(C(C)(C)C)cc2)C1 (stereo not given) | -3% | 16µM* | 21 | ? | 29µM*
O=C(Nc1ccc2oc(-c3cc(Br)ccc3Cl)nc2c1)c1ccc2ccccc2c1 | . | 12µM* | . | . | 16µM*
